An excerpt weighted towards active compounds, which were near 6.6% of everything screened.
Anthrax LF prot – blocks Bacillus anthracis lethal factor protease. P15917. multiplex microsphere protease cleavage assay, LF. inhibition, % at 10 µM. 360,000 compounds, 0.12% hits
Target sequence (P15917 whole entry, looked up): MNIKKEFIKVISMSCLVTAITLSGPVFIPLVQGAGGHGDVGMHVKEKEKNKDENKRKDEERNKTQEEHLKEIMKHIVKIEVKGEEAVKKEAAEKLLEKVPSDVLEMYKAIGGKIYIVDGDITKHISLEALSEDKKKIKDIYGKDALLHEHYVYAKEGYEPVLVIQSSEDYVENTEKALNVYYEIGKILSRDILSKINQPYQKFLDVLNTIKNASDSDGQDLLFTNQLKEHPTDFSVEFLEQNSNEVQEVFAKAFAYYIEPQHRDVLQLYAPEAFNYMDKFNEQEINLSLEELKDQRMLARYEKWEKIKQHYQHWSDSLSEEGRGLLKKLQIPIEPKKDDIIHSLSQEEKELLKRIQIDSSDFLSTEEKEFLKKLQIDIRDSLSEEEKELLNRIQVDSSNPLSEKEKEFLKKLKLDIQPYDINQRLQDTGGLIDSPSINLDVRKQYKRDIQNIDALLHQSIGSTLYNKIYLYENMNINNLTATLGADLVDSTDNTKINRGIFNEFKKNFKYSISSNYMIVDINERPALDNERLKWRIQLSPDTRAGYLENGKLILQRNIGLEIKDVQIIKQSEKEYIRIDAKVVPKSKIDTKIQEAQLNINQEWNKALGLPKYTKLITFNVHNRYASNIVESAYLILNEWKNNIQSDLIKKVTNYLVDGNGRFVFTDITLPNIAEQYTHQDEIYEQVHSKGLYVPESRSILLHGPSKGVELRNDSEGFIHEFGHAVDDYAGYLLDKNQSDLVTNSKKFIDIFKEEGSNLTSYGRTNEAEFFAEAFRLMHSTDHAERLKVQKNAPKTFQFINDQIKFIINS
BoNT F protease – blocks Botulinum neurotoxin F light chain protease | inhibition, % at 10 µM | 360,000 compounds, 0.22% hits | AID 588497 | Multiplex microsphere protease cleavage assay, flow cytometry; in the data active = inhibition above about 35%, passing the limit was not always enough; inconclusive = no clear call, values can overlap the other calls
GDH-TPI counter – counter-screen for M. tuberculosis FBA inhibitors: GDH-TPI coupled enzymes; GDH-TPI coupled enzyme counterscreen, NADH absorbance; inhibition, % at 4.8 µM; 360,000 compounds, 1.2% hits; AID 588335; in the data active = inhibition above about 30%
Mtb FBA inh – Mtb fructose-bisphosphate aldolase inhibition. P9WQA3. purified M. tuberculosis FBA, fluorescence read-out. inhibition, % at 1 µM. 360,000 compounds, 2.3% hits. AID 588726; in the data active = inhibition above about 27%
BoNT-A LC inh2 – BoNT A light chain protease inhibition; multiplex microsphere protease substrate cleavage, flow cytometry; inhibition, % at 10 µM; 360,000 compounds, 0.17% hits; AID 588499
Bead autofluor – counter-screen for toxin protease inhibitors: compound fluorescence; compound autofluorescence counterscreen, microsphere flow cytometry; active compounds read high; fluorescence intensity (concentration not given with the values); 360,000 compounds, 3.1% hits; AID 624483; in the data active = fluorescence intensity above about 16000; inconclusive = no clear call, values can overlap the other calls
Large screens that a line does not name were inactive; ! = not active in a repeat. Cut-off read from the data, not from the text of the source, unless noted: active = inhibition above about 30%; inconclusive = no clear call, values can overlap the other calls; inactive = below that.

Cc1ccc(C2=NCCn3nc4cc([N+](=O)[O-])ccc4c32)cc1	none
CCc1cc(=O)oc2c3c(cc(OCC(=O)NC4CC4)c12)OC(C)(C)CC3	Mtb FBA inh active
S=c1[nH]nc(-c2ccccn2)n1/N=C/c1ccc(-c2ccccc2Br)o1	none
CCC(C)N(C(=O)COC(=O)c1ccccc1SCC(=O)N1CCCC1)C1CCS(=O)(=O)C1 (configuration not stated)	none
Cn1cnnc1SCC(=O)N(Cc1ccc2c(c1)OCO2)C1(C(=O)NC2CCCCC2)CCCC1	Bead autofluor 22413
CCC(C)Sc1cc(-c2nc3ccc(C)cn3c2NCc2ccccc2)ccc1OC (configuration not stated)	Mtb FBA inh 64.1
CN(C)c1ccc(C(=O)c2ccc(N(C)C)cc2)cc1	GDH-TPI counter 40
CC(C)CCNC(=O)CN(CCCN1CCOCC1)C(=O)Cn1nnc(-c2ccc(F)cc2)n1	Bead autofluor 22173
O=C(NCc1ccc(F)cc1)c1cc(-c2ccco2)on1	Bead autofluor 23399
CN(C)c1ccc(/C=N/NC(=O)c2nnn(-c3nonc3N)c2CN(C)c2ccccc2)cc1	GDH-TPI counter 31
CN(C)c1ccc(/C=C(/NC(=O)c2ccccc2)C(=O)NCCN2CCOCC2)cc1	none
CCn1cc(-c2cc(C(=O)O)c3ccccc3n2)c(C)n1	Mtb FBA inh 130
COCCCN(C(C)=O)c1nc(-c2ccccc2)cs1	BoNT-A LC inh2 inconclusive, Bead autofluor 21845
O=S1(=O)CCN2C=C(Cl)C=C(Cl)C2=N1	Mtb FBA inh 140.2
Cc1c(OC(C(=O)O)c2ccccc2)ccc2c3c(c(=O)oc12)CCC3 (configuration not stated)	none
O=C(CCS(=O)(=O)CCN1CCOCC1)NCNC(=O)CCS(=O)(=O)CCN1CCOCC1	none
CC1=C(/C=C/C(C)=C/C=C/C(C)=C\C(=O)O)C(C)(C)CCC1	none
Cc1ccc(NC(=O)COc2cccc(Oc3ccccc3)c2)cc1S(=O)(=O)N1CCOCC1	none
CCc1ccc(N2CN=c3s/c(=C\c4ccccc4)c(=O)n3C2)cc1	GDH-TPI counter 35.2
CN1CCN(C(=O)c2ccc(-c3cnc4cccnn34)cc2)CC1	Mtb FBA inh active
Cc1cc(C)n(C(=O)c2ccc(C)o2)n1	none
CCCOc1ccc(/C=N/n2nnnc2N)cc1OC	none
CCOC(=O)C(C)Sc1nc(=O)n2ccccc2n1 (configuration not stated)	none
Cc1ccnc(SCC(=O)Nc2sc3c(c2C#N)CCC(C(C)(C)C)C3)n1 (configuration not stated)	BoNT-A LC inh2 inconclusive, Bead autofluor 19751
CC(=O)Nc1cccc(N2CCCC2=O)c1	Bead autofluor 25393
Cc1noc(C)c1COC(=O)c1cc2c3ccccc3n(C)c2s1	Anthrax LF prot inconclusive, BoNT F protease inconclusive, GDH-TPI counter 40, BoNT-A LC inh2 inconclusive
O=C(c1ccncc1)N(Cc1cc2ccccc2[nH]c1=O)C1CCCCC1	Bead autofluor 20954
Cc1cc(C(=O)O)cc(S(=O)(=O)Nc2ccccc2C(=O)NC2CC2)c1C	none
CN(C)S(=O)(=O)N(CC(=O)N(Cc1ccccc1)Cc1ccccc1)c1ccccc1	Bead autofluor 22498
CCC(C)NC(=O)CCC(=O)Nc1ccc2nc(N3CC(C)CC(C)C3)cc(C)c2c1 (configuration not stated)	none
CCOC(=O)C1CCCN(C(=O)COc2ccc(S(=O)(=O)N(CC)c3ccccc3)cc2)C1 (configuration not stated)	none
O=C(NN=Cc1ccc2c(c1)OCO2)NN=Cc1ccc2c(c1)OCO2	GDH-TPI counter 38
CC[n+]1c(/C=C(\C)Nc2ccccc2)sc2ccccc21	GDH-TPI counter 31.0
CCOC(=O)c1cc(CC)sc1NC(=O)COC	Bead autofluor 18881
CCCOc1ccc(-c2nc(C#N)c(N3CCc4ccccc4C3)o2)cc1	none
O=C(CCc1c[nH]c2ccccc12)N/N=C/c1ccc2c(c1)OCO2	GDH-TPI counter 38
COc1ccccc1C(=O)NCCCN1CCCC1=O	Bead autofluor 20201
COc1cc(/C=N/NC(=S)NCCN2CCOCC2)ccc1O	GDH-TPI counter 48
O=C(NCCO)c1ccc(-c2cnc3cccnn23)cc1	Mtb FBA inh active
Cc1cccc(C)c1-n1cccc1/C=C1/C(=N)N2C(=NC1=O)SN=C2S(C)(=O)=O	GDH-TPI counter 32
Clc1ccccc1OCCn1ccnc1	Bead autofluor 20725
CCN(CC)CC(O)CN1C(=O)NC(C)(C)C1=O (configuration not stated)	none
Cc1oc(-c2ccccc2F)nc1CN1CCC(C(=O)NC2CC2)CC1	Bead autofluor 20198
CC(C)CCNC(=O)c1cc2c(=O)[nH]c3ccccc3c2s1	none
Cc1ccc(Cc2c(-c3ccc(F)cc3)nc3cc(C)ccn23)cc1	none
CC(=O)Nc1ccc(S(=O)(=O)Nc2cccc(-n3c(C)nc4ccccc4c3=O)c2)cc1	none
COC(=O)c1c(NC(=O)CC2SC(N)=NC2=O)sc(C)c1C (configuration not stated)	none
Cc1cc(F)ccc1C(O)c1ncc(-c2ccc3ccccc3c2)[nH]1 (configuration not stated)	none
CCOC(=O)C1CCN(c2c(C(=O)c3ccccc3)cnc3ccc(Cl)cc23)CC1	none
CC(Sc1ccc(S(=O)(=O)N2CCN(C)CC2)cn1)C(=O)Nc1cccc(Cl)c1Cl (configuration not stated)	none
CCc1ccc(-c2cc(C(=O)O)c3ccccc3n2)s1	GDH-TPI counter 38, Mtb FBA inh 152
CNc1cccc(-c2cc(OC)ccc2OC)n1	none
Cc1cc(/C=C2/SC(=S)N(c3cccc(Cl)c3)C2=O)c(C)n1-c1cccnc1	Anthrax LF prot 51, BoNT F protease 74, BoNT-A LC inh2 60
Cc1cccn2c(=O)c3c(nc12)N1CCc2ccccc2C1C1(C3)C(=O)NC(=O)N(C)C1=O (configuration not stated)	Bead autofluor 19729
CONC(=O)c1ccc(-c2cccc3nccn23)cc1	none
O=C1N/C(=N/S(=O)(=O)Cc2ccccc2)S/C1=C/c1ccc2c(c1)OCO2	GDH-TPI counter 35
CC(C)C(OC(=O)c1cccc(S(=O)(=O)NCC(F)(F)F)c1)C(=O)NC(N)=O (configuration not stated)	none
NS(=O)(=O)c1ccc(N2N=C(c3ccccc3)CC2c2ccc(Br)cc2)cc1 (configuration not stated)	Mtb FBA inh 187.4
COc1ccc(-c2sc3cc(OC)c(OC)cc3c2-c2ccc(O)cc2)cc1	none
Cn1c(/C=C/c2ccc(Cl)cc2)nc2ccccc2c1=O	GDH-TPI counter 37.1
O=C(CSc1nnc(-c2ccccn2)n1Cc1ccco1)Nc1ccc2c(c1)OCO2	Bead autofluor 20585
Clc1ccc(-c2ccc(-c3nn4c(-c5ccco5)nnc4s3)o2)cc1	none
CC(=O)Nc1cc2oc3ccccc3c2cc1[N+](=O)[O-]	none
CCC(C)n1nnc2c(=O)oc3ccccc3c21 (configuration not stated)	Bead autofluor 23717
Cc1ccc(S(=O)(=O)NN2C(=O)c3ccccc3NC2c2ccccc2)cc1 (configuration not stated)	none
O=C(NC12CCC(O)C(SC1)/C2=N/O)c1ccccc1 (configuration not stated)	Bead autofluor 19906
O=C1NC2(CCCCC2)N=C1c1ccc(Br)cc1	none
O=C(Nc1ccccc1-c1nc2ccccc2s1)c1ccc(Br)o1	Bead autofluor 23088
CC1(C)NC(=O)N(CCCOc2ccccc2Br)C1=O	Bead autofluor 16174
